ABHD5-PLIN5 inh: ABHD5-PLIN5 protein interaction inhibition. Q00G26+Q8WTS1. Split G. princeps luciferase complementation, luminescence, 4 h. inhibition, % at 4 µM. 360,000 tested, 0.78% active;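 active means inhibition above the mean inhibition across every tested compound plus 3 SD, cut at about 22% in these data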
DAGLB inhibitor: diacylglycerol lipase beta (human) inhibition. 340,000 tested, 0.059% active. Q8NCG7. HEK293T DAGLB membrane lysate, EnzChek fluorogenic substrate. inhibition, % at 5.17 µM. AID 504411; in the data active means inhibition above about 34%
Target sequence (Q8NCG7 whole entry, looked up): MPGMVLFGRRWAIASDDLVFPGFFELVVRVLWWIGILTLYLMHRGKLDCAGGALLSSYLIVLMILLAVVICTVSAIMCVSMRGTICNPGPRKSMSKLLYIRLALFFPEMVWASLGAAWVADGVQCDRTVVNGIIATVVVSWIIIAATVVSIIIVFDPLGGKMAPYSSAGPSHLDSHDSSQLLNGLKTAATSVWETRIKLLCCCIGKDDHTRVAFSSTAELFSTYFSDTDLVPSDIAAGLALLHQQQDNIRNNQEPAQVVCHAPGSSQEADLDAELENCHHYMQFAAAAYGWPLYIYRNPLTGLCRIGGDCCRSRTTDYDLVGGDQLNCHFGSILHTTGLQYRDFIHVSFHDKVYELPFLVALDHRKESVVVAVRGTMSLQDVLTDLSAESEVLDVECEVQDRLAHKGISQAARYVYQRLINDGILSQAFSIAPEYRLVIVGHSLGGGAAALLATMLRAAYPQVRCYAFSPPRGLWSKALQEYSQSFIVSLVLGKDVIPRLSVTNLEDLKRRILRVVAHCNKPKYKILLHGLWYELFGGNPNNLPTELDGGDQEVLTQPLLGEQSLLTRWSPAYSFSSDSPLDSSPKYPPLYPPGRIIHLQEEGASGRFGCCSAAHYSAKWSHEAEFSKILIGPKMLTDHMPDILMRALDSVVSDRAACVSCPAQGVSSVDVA
Rtt109 HAT inh: C. albicans Rtt109 histone acetyltransferase inhibition; purified Rtt109/Vps75, ThioGlo CoA-SH fluorescence, 4 h; inhibition, % at 34.9 µM; 330,000 tested, 0.16% active; AID 540336;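 active means inhibition of at least 50% in every replicate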
Myeloid diff MLP: promotes myeloid progenitor differentiation; ER-HoxA9 myeloid progenitors, lysozyme-GFP differentiation, flow cytometry; calls only at 10 µM; 360,000 tested, 1% active;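 active means normalized GFP-positive differentiation at or above the plate's own cutoff, the solvent-only control mean plus 3 SD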;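 further: cells exposed to compound for four days before flow analysis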
sPLA2-III inh: Inhibits HGIII-sPLA2 liposome hydrolysis, primary screen; Q9NZ20; QFRET BODIPY PC-A2 liposome hydrolysis, fluorescence; inhibition, % at 12.2 µM; 370,000 tested, 0.56% active; AID 743126;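 active means inhibition above mean plus 3 SD of compounds lying within the high and low control bounds, cut at about 19% in these data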
H9c2 protect: myocardial damage modulation in H9c2 cells; H9c2 cardiomyocytes, H2O2 injury protection, ATPLite, 2 h; protection from H2O2 cell death, % at 20 µM; 360,000 tested, 0.63% active;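 active means compounds giving at least 50% protection of heart cells from peroxide-induced death in the single-dose screen, raw or plate-pattern-corrected value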
Myeloid diff CP1: promotes myeloid progenitor differentiation; shares compounds with Myeloid diff MLP; ER-HoxA9 myeloid progenitors, GFP/Mac1 double-positive flow; calls only; 2,300 tested, 2% active; AID 651706;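 active means share of green or green-and-red cells above 9 and 9% in run 1 or 4 and 3% in run 2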
GFP autofluor: compound fluorescence in myeloid differentiation counter-screen | AID 651707 | shares compounds with Myeloid diff MLP | 2,300 tested, 7.4% active | fluorescence response, % (no concentration beside the values) | ER-HoxA9 myeloid progenitors, no estrogen, GFP autofluorescence flow cytometry; vehicle wells 0%, positive control 100%;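 active means over 5% cells positive for green fluorescent reporter, or over 2% positive for both it and APC stain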
Large screens that a line does not name were inactive (follow-up assays come after a bar, where shown). Compounds with a hit are over-represented: about 2.9% of the library has one in this group of screens.

COc1ccc(OCCCN(C)Cc2ccccc2)cc1	none
Cc1ccsc1CN(C)CC(=O)NCC(=O)Nc1ccc(F)c(F)c1F	Myeloid diff MLP active | Myeloid diff CP1 inactive | GFP autofluor inactive
COc1ccc(Cn2c(C3CC3)nc3ccc(NC(C)=O)cc3c2=O)cc1	Myeloid diff MLP active | Myeloid diff CP1 inactive | GFP autofluor inactive
C#CCN(C[C@@H]1[C@@H](OC(=O)NCc2ccco2)[C@@H](OC(=O)NCc2ccco2)Cn2c(=O)n(CCCCCC)c(=O)n21)S(=O)(=O)c1ccc(C)cc1	none (no result: Rtt109 HAT inh)
COc1cc(OC)nc(Nc2nc(C(N)Cc3ccc(F)cc3)cs2)n1 (stereo unspecified)	none (no result: DAGLB inhibitor, Rtt109 HAT inh)
Cc1ccnc(N2CCC(C(=O)NCc3ccc4c(c3)OCO4)CC2)n1	none
Cc1ccc(S(=O)(=O)N2C[C@@H]3CCCC[C@@H]3[C@@H](C)[C@H]2c2cn(Cc3ccccc3)c3ncccc23)cc1	none | Myeloid diff CP1 inactive | GFP autofluor inactive
O=C1OC(C(=O)Nc2ccccc2)Cc2ccccc21 (stereo unspecified)	none
CC[n+]1c(/C=C/c2ccc(OC)c(OC)c2)ccc2ccccc21	Myeloid diff MLP active | Myeloid diff CP1 inactive | GFP autofluor inactive
O=C(N/N=C/c1cccc(O)c1)c1ccc(COc2cccc3cccnc23)cc1	Myeloid diff MLP active | Myeloid diff CP1 inactive | GFP autofluor inactive
O=C1CC(C(=O)NCCc2ccccc2)SC(=Nc2ccccc2)N1 (stereo unspecified)	none (no result: DAGLB inhibitor, Rtt109 HAT inh)
CCCCC(O)(CCCC)C(=O)N/N=C(\C)c1ccc(Cl)cc1	none | Myeloid diff CP1 inactive | GFP autofluor inactive
CCC1(c2ccccc2)NC(=O)N(CC(=O)Nc2cccc(C#N)c2)C1=O (stereo unspecified)	Myeloid diff MLP active | Myeloid diff CP1 inactive | GFP autofluor inactive
CN(c1ccc(C(=O)N/N=C/c2cccc([N+](=O)[O-])c2)cc1)S(=O)(=O)c1ccccc1	none | Myeloid diff CP1 inactive | GFP autofluor inactive
CCOc1ccc(NS(=O)(=O)c2cc(C(=O)NCCCN3CCOCC3)ccc2C)cc1	none
CC(C)NCC(=O)Nc1c2c(nc3ccccc13)CCC2	none
CC(C)CC(NC(N)=O)C(=O)Nc1ccc(Oc2ccccc2)cc1 (stereo unspecified)	none | Myeloid diff CP1 inactive | GFP autofluor inactive
Cc1ccc2cc(C#N)c(SCC(=O)NNC(=O)Cc3ccccc3)nc2c1	Myeloid diff MLP active | Myeloid diff CP1 inactive | GFP autofluor inactive
Cc1cc(=O)n2c3ccccc3n(CC(O)CN3CCCCC3)c2c1C#N (stereo unspecified)	Myeloid diff MLP active | Myeloid diff CP1 inactive | GFP autofluor inactive
CSc1ncccc1C(=O)Nc1nc2ccc(S(C)(=O)=O)cc2s1	none
CCN(CC(=O)Nc1ccc(OC)cc1)C(=O)CSCC(=O)Nc1ccc(C)cc1	none
O=[N+]([O-])c1ccc(/C=N/Nc2ncccc2[N+](=O)[O-])s1	none | Myeloid diff CP1 inactive | GFP autofluor inactive
CC1=NN(c2ccc(Br)cc2)C(=O)/C1=C/c1ccc(-c2ccccc2C(=O)O)o1	none
Oc1cccc(C(Nc2nccs2)c2ccc3cccnc3c2O)c1 (stereo unspecified)	none (no result: Myeloid diff MLP)
Cc1ccc(-c2cc(C(F)(F)F)c(C#N)c(SCCC#N)n2)o1	none | Myeloid diff CP1 inactive | GFP autofluor inactive
O=C(NCCc1ccccc1)c1ccccc1NS(=O)(=O)N1CCCC1	none | Myeloid diff CP1 inactive | GFP autofluor inactive
COc1ccc(/C=N/NC(=S)Nc2c(C)n(C)n(-c3ccccc3)c2=O)cc1OC	none
C[C@H](N)C(=O)N1CCC(C(=O)N[C@@H](Cc2ccccc2)C(=O)Nc2ccc(F)cc2)CC1	none | Myeloid diff CP1 inactive | GFP autofluor inactive
O=C(c1ccccc1)c1ccc2n1CCC2C(=O)O (stereo unspecified)	none
